# Assay results reported in PubChem BioAssay AID624137 (Broad Institute, 2012).
# About 360 (1.2%) of roughly 31,000 compounds were called active. How the calls were made is not given here. Only a selection was taken, and actives are over-represented in it overall.
# Biological target: DNA-binding protein inhibitor ID-4 (Homo sapiens) (UniProt P47928)
# Test: PubChem AID 624137;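 further: a binder raises fluorescence above local background on the spot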
# Settings: small molecule microarray, Flag-ID4 binding, fluorescence F/B
# Chain of DNA-binding protein inhibitor ID-4 (Homo sapiens) (P47928 whole entry, looked up): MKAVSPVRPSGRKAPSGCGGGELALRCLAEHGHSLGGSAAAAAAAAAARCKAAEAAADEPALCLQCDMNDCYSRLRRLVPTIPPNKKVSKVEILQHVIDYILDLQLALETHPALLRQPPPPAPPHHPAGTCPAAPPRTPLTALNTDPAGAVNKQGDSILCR
row,Compound,outcome
1,CCCN(C)C[C@@H]1Oc2ncc(C#CC3CC3)cc2C(=O)N([C@H](C)CO)C[C@H]1C,inactive
2,CO[C@@H]1CN(C)C(=O)c2cc(NC(=O)c3ccccc3F)ccc2OC[C@@H](C)N(CC2CC2)C[C@H]1C,inactive
3,CC(C)NC(=O)N(C)C[C@@H]1Oc2c(cccc2N(C)C)C(=O)N([C@H](C)CO)C[C@@H]1C,inactive
4,C[C@@H]1CN([C@H](C)CO)C(=O)c2cc(C#CC3CCCC3)cnc2O[C@H]1CN(C)S(C)(=O)=O,inactive
5,C[C@@H]1CN([C@H](C)CO)C(=O)c2cc(C#Cc3cccc(F)c3)cnc2O[C@H]1CN(C)Cc1ccccn1,inactive
6,O=C(C[C@@H]1C=C[C@H](NC(=O)Nc2ccccc2F)[C@H](CO)O1)NCc1ccc(F)cc1,inactive
7,O=C(C[C@H]1CC[C@H](NS(=O)(=O)c2ccccc2)[C@H](CO)O1)NCc1ccncn1,inactive
8,CCC(=O)N(C)C[C@@H]1Oc2ncc(C#Cc3ccccc3)cc2C(=O)N([C@@H](C)CO)C[C@H]1C,inactive
9,C[C@@H]1CN([C@@H](C)CO)C(=O)c2cc(-c3ccccc3F)cnc2O[C@@H]1CN(C)Cc1cccc(F)c1,inactive
10,CC(C)CC#Cc1cnc2c(c1)C(=O)N([C@H](C)CO)C[C@H](C)[C@@H](CN(C)Cc1ccccc1)O2,inactive
11,CC(C)C#Cc1ccc2c(c1)O[C@H](CN(C)Cc1ccccc1)[C@H](C)CN([C@@H](C)CO)S2(=O)=O,inactive
12,C[C@@H]1CN([C@H](C)CO)C(=O)c2cc(C#CC3CC3)cnc2O[C@@H]1CN(C)Cc1ccccn1,inactive
13,O=C(C[C@H]1C=C[C@@H](NC(=O)CC2CC2)[C@H](CO)O1)NCc1ccc(-c2ccccc2)cc1,inactive
14,CCn1c(SCC(=O)Nc2sc3c(c2C#N)CCCC3)nnc1-c1ccccc1O,active
15,C[C@@H]1CN([C@@H](C)CO)C(=O)Cc2cc(NC(=O)Cc3ccccc3)ccc2O[C@H]1CN(C)Cc1ccc(C(=O)O)cc1,active
16,O=C(C[C@@H]1C[C@@H]2c3cc(NS(=O)(=O)c4ccc(F)cc4)ccc3O[C@@H]2[C@@H](CO)O1)N1CCOCC1,inactive
17,CCC(=O)N[C@H]1C=C[C@@H](CC(=O)NCC2CCCCC2)O[C@H]1CO,inactive
18,O=C(C[C@@H]1C=C[C@H](NC(=O)CCN2CCCCC2)[C@H](CO)O1)NCc1ccc(Cl)c(Cl)c1,inactive
19,C[C@H]1CN([C@@H](C)CO)C(=O)c2cc(Br)cnc2O[C@H]1CN(C)CC1CCCC1,inactive
20,C/C=C/c1ccc2c(c1)O[C@H](CN(C)C)[C@H](C)CN([C@H](C)CO)S2(=O)=O,inactive
21,C[C@H](CO)N1C[C@H](C)[C@H](CN(C)C)Oc2cc(C#Cc3ccccc3F)ccc2S1(=O)=O,inactive
22,Cc1cc(C)c(OCC(=O)Nc2cccnc2)c(Br)c1,inactive

row,Compound,outcome
1,O=C(C[C@@H]1CC[C@@H](NS(=O)(=O)c2ccc(F)cc2)[C@H](CO)O1)NCc1ccc(Cl)c(Cl)c1,inactive
2,COc1cccc(S(=O)(=O)N[C@H]2C=C[C@H](CC(=O)NC3Cc4ccccc4C3)O[C@@H]2CO)c1,inactive
3,C[C@H]1CN([C@@H](C)CO)C(=O)c2cc(C#Cc3ccccc3F)cnc2O[C@H]1CN(C)C,inactive
4,C[C@@H]1CN([C@@H](C)CO)S(=O)(=O)c2ccc(C#CCC3CCCC3)cc2O[C@@H]1CN(C)C,inactive
5,COc1ccccc1-c1ccc2c(c1)O[C@H](CN(C)C(=O)c1cccnc1)[C@@H](C)CN([C@H](C)CO)S2(=O)=O,inactive
6,C[C@@H]1CN([C@@H](C)CO)C(=O)c2cc(C3=CCCC3)cnc2O[C@H]1CN(C)Cc1ccccc1F,inactive
7,CNC[C@H]1Oc2ncc(-c3ccccc3F)cc2C(=O)N([C@H](C)CO)C[C@H]1C,inactive
8,COc1ccc(CN(C)C[C@@H]2Oc3ccc(NC(=O)Nc4ccc5c(c4)OCO5)cc3CC(=O)N([C@H](C)CO)C[C@H]2C)cc1,active
9,CNC[C@@H]1Oc2cc(C#Cc3ccc(F)cc3)ccc2S(=O)(=O)N([C@@H](C)CO)C[C@H]1C,inactive
10,CC(=O)N(C)C[C@H]1Oc2cc(C#Cc3ccccc3F)ccc2S(=O)(=O)N([C@H](C)CO)C[C@@H]1C,inactive
11,C[C@H](CO)N1C[C@H](C)[C@@H](CN(C)C(=O)C2CC2)Oc2ncc(-c3cccc(F)c3)cc2C1=O,inactive
12,C[C@@H]1CN([C@H](C)CO)C(=O)c2cc(C#CCC3CCCC3)cnc2O[C@H]1CN(C)C(=O)c1cnccn1,inactive
13,CNC[C@H]1Oc2cc(C#CC3CCCC3)ccc2S(=O)(=O)N([C@H](C)CO)C[C@@H]1C,inactive
14,O=C(NCC[C@H]1CC[C@@H](NC(=O)C2CCCCC2)[C@@H](CO)O1)c1ccc(F)cc1,inactive
15,C[C@H](CO)N1C[C@H](C)[C@H](CN(C)C)Oc2ncc(-c3ccncc3)cc2C1=O,inactive
16,COc1ccccc1-c1cnc2c(c1)C(=O)N([C@@H](C)CO)C[C@H](C)[C@H](CN(C)C(=O)c1ccncc1)O2,inactive
17,O=C(CSc1nnnn1-c1ccccc1)Nc1ccccc1C(=O)c1ccccc1,inactive
18,C[C@H](CO)N1C[C@H](C)[C@H](CN(C)C)Oc2cc(C#CC3CC3)ccc2S1(=O)=O,inactive
19,COC(=O)C[C@@H]1C[C@H]2c3cc(NC(=O)NC4CCCC4)ccc3O[C@H]2[C@H](CO)O1,inactive
20,COc1ccccc1-c1cnc2c(c1)C(=O)N([C@H](C)CO)C[C@H](C)[C@H](CN(C)Cc1cccnc1)O2,inactive
21,O=C(C[C@H]1C=C[C@H](NS(=O)(=O)c2ccc(F)cc2)[C@H](CO)O1)NCc1ccncn1,inactive
22,C[C@H]1CN([C@@H](C)CO)S(=O)(=O)c2ccc(-c3ccccc3F)cc2O[C@H]1CN(C)C(=O)C1CC1,inactive

row,Compound,outcome
1,C[C@@H]1CN([C@H](C)CO)C(=O)c2cc(-c3ccncc3)cnc2O[C@H]1CN(C)C,inactive
2,O=[N+]([O-])c1ccccc1/C=C/CN1CCC(O)CC1,active
3,COc1ccc(CNC(=O)C[C@@H]2C=C[C@@H](NC(=O)c3ccc4c(c3)OCO4)[C@@H](CO)O2)cc1,inactive
4,CCCNC(=O)C[C@@H]1C[C@@H]2c3cc(N(C)C)ccc3O[C@@H]2[C@H](CO)O1,inactive
5,O=C(CN1CCCC1)Nc1sc2c(c1C(=O)Nc1ccccc1)CCCC2,inactive
6,COc1cccc(-c2cnc3c(c2)C(=O)N([C@@H](C)CO)C[C@@H](C)[C@@H](CN(C)Cc2ccc(C(=O)O)cc2)O3)c1,inactive
7,C[C@H](CO)N1C[C@H](C)[C@H](CN(C)C(=O)Nc2ccc(F)cc2)Oc2ccc(NC(=O)Cc3cn(C)c4ccccc34)cc2CC1=O,active
8,COc1cccc(/C=C(\C#N)C(=O)Nc2c(C)n(C)n(-c3ccccc3)c2=O)c1,inactive
9,CCCN(C)C[C@@H]1Oc2cc(-c3cccc(C#N)c3)ccc2S(=O)(=O)N([C@@H](C)CO)C[C@@H]1C,inactive
10,CC(=O)N(C)C[C@@H]1Oc2cc(-c3ccncc3)ccc2S(=O)(=O)N([C@@H](C)CO)C[C@H]1C,inactive
11,O=C(CN1C(=O)c2ccccc2S1(=O)=O)Nc1ccc(F)c(F)c1,inactive
12,COCC(=O)N[C@H]1C=C[C@H](CC(=O)N2CCCCC2)O[C@H]1CO,inactive
13,O=C(C[C@@H]1CC[C@H](NC(=O)Nc2cc(F)ccc2F)[C@H](CO)O1)NCc1ccncn1,inactive
14,O=C(C[C@H]1CC[C@@H](NC(=O)c2ccncc2)[C@@H](CO)O1)NCC1CC1,inactive
15,C[C@H]1CN([C@@H](C)CO)S(=O)(=O)c2ccc(C3=CCCC3)cc2O[C@H]1CN(C)Cc1cccc(C(=O)O)c1,inactive
16,CCCN(C)C[C@@H]1Oc2ncc(-c3ccccc3F)cc2C(=O)N([C@@H](C)CO)C[C@@H]1C,inactive
17,O=C(CSc1nccc(=O)[nH]1)Nc1cccc(Br)c1,inactive
18,Cc1ccc(S(=O)(=O)CCN2CCC(C(F)(F)F)CC2)cc1,inactive
19,CC(C)CC#Cc1cnc2c(c1)C(=O)N([C@@H](C)CO)C[C@H](C)[C@@H](CN(C)C(=O)c1ccc(F)cc1)O2,inactive
20,C[C@H](CO)N1C[C@H](C)[C@@H](CN(C)C)Oc2ncc(-c3cccc(F)c3)cc2C1=O,inactive
21,CCCN(C)C[C@H]1Oc2cc(-c3ccc(C)cc3)ccc2S(=O)(=O)N([C@H](C)CO)C[C@H]1C,inactive
22,C[C@@H]1CN([C@@H](C)CO)C(=O)Cc2cc(NC(=O)Cc3cn(C)c4ccccc34)ccc2O[C@H]1CN(C)C(=O)NC1CCCCC1,inactive

row,Compound,outcome
1,CC(C)CC#Cc1cnc2c(c1)C(=O)N([C@H](C)CO)C[C@H](C)[C@@H](CN(C)Cc1ccccc1C(=O)O)O2,inactive
2,O=C(C[C@@H]1C=C[C@@H](NC(=O)C2CCC2)[C@H](CO)O1)NCC1CC1,inactive
3,CN(C)C(=O)C[C@H]1CC[C@@H](NC(=O)C2CC2)[C@@H](CO)O1,inactive
4,CN(C)C(=O)C[C@H]1CC[C@@H](NC(=O)Nc2cccc(F)c2)[C@H](CO)O1,inactive
5,CO[C@H](CN(C)S(=O)(=O)c1ccc(C)cc1)[C@@H](C)CN(Cc1ccccc1Cl)[C@@H](C)CO,inactive
6,O=C(C[C@H]1C=C[C@@H](NC(=O)Nc2cc(F)ccc2F)[C@H](CO)O1)NCCCN1CCOCC1,inactive
7,O=C(C[C@@H]1C=C[C@@H](NC(=O)c2ccccn2)[C@@H](CO)O1)NCc1cc(F)cc(F)c1,inactive
8,C[C@H](CO)N1C[C@H](C)[C@H](CN(C)C(=O)c2ccccc2)OCCCC[C@H](C)Oc2ccc(NS(C)(=O)=O)cc2C1=O,inactive
9,C[C@@H]1CN([C@H](C)CO)C(=O)c2cc(C#CC3CC3)cnc2O[C@H]1CN(C)C(=O)CC1CC1,inactive
10,CC(C)NC(=O)N(C)C[C@@H]1Oc2c(cccc2N(C)C)C(=O)N([C@@H](C)CO)C[C@H]1C,active
11,C[C@@H]1CN([C@H](C)CO)C(=O)c2cc(-c3ccccc3F)cnc2O[C@H]1CN(C)C(=O)CN(C)C,inactive
12,O=C(C[C@H]1CC[C@@H](NC(=O)Cc2ccccn2)[C@H](CO)O1)NCCc1ccccc1,inactive
13,C[C@H](CO)N1C[C@H](C)[C@H](CN(C)Cc2ccccc2)Oc2ncc(-c3ccccc3)cc2C1=O,inactive
14,CO[C@@H](CN(C)S(=O)(=O)c1ccc(F)cc1)[C@H](C)CN(C(=O)Nc1ccccc1F)[C@@H](C)CO,inactive
15,CC(C)C#Cc1cnc2c(c1)C(=O)N([C@@H](C)CO)C[C@@H](C)[C@@H](CN(C)C(=O)c1cccc(F)c1)O2,inactive
16,COC(=O)Cc1csc(Nc2c(C)n(C)n(-c3ccccc3)c2=O)n1,inactive
17,O=C(O)/C(=C/C(=O)c1ccc(F)cc1)Nc1ccc2[nH]c(=O)[nH]c2c1,inactive
18,C[C@H](CO)N1C[C@H](C)[C@H](CN(C)C(=O)C2CC2)OCc2ccccc2-c2ccccc2C1=O,inactive
19,C[C@@H]1CN([C@H](C)CO)C(=O)Cc2cc(NC(=O)Nc3ccc(F)cc3)ccc2O[C@@H]1CN(C)Cc1ccc2c(c1)OCO2,inactive
